Test results from PubChem BioAssay AID1159580 (chemical genetic matrix, 2015).
About 2,000 (36%) of roughly 5,500 compounds were called active. Not shown: some 18% with an inconclusive outcome. This is one part of the list. Values without a mark were called inactive. No stated cut-off is given here; in the data, active means normalized growth mostly below about 0.91 (no sharp cut-off); inconclusive means no clear call, values can overlap the other calls; inactive means mostly above about 0.92.

Experiment: chemical genetic growth profiling, strain panel (AID 1159580);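 further: tested at 20 µM; growth read once vehicle control cultures reached saturation at 30 °C; 1 = growth at the plate median or of vehicle wells; lower values mean less growth of the strain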
Conditions: S. cerevisiae deletion strains, growth OD
[1] = locus YAR019C, strain CDC15, hits give low values
[2] = locus YBL105C, strain PKC1, hits give low values
[3] = locus YBR135W, strain CKS1, hits give low values
[4] = locus YBR136W, strain MEC1, hits give low values
[5] = locus YBR160W, strain CDC28, hits give low values
[6] = locus YDL017W, strain CDC7, hits give low values
[7] = locus YDL028C, strain MPS1, hits give low values
[8] = locus YDL101C, strain DUN1, hits give low values
[9] = locus YDL108W, strain KIN28, hits give low values
[10] = locus YDL132W, strain cdc53, hits give low values
[11] = locus YDL214C, strain PRR2, hits give low values
[12] = locus YDR052C, strain DBF4, hits give low values
[13] = locus YDR054C, strain cdc34, hits give low values
[14] = locus YDR226W, strain ADK1, hits give low values
[15] = locus YDR477W, strain SNF1, hits give low values
[16] = locus YER123W, strain YCK3, hits give low values
[17] = locus YER133W, strain GLC7, hits give low values
[18] = locus YFL009W, strain cdc4, hits give low values
[19] = locus YFL029C, strain CAK1, hits give low values
[20] = locus YFR003C, strain YPI1, hits give low values
[21] = locus YFR019W, strain FAB1, hits give low values
[22] = locus YFR028C, strain CDC14, hits give low values
[23] = locus YGR040W, strain KSS1, hits give low values
[24] = locus YGR052W, strain FMP48, hits give low values
[25] = locus YGR092W, strain DBF2, hits give low values
[26] = locus YHR030C, strain SLT2, hits give low values
[27] = locus YHR079C, strain IRE1, hits give low values
[28] = locus YHR082C, strain KSP1, hits give low values
[29] = locus YHR205W, strain SCH9, hits give low values
[30] = locus YIL147C, strain SLN1, hits give low values
[31] = locus YJL095W, strain BCK1, hits give low values
[32] = locus YJL128C, strain PBS2, hits give low values
[33] = locus YJL157C, strain FAR1, hits give low values
[34] = locus YJR016C, strain ILV3, hits give low values
[35] = locus YJR066W, strain TOR1 (second series), hits give low values
[36] = locus YJR066W, strain TOR1, hits give low values
[37] = locus YKL048C, strain ELM1, hits give low values
[38] = locus YKL067W, strain YNK1, hits give low values
[39] = locus YKL101W, strain HSL1, hits give low values
[40] = locus YKL193C, strain SDS22, hits give low values
[41] = locus YKL203C, strain TOR2, hits give low values
[42] = locus YLR113W, strain HOG1, hits give low values
[43] = locus YLR133W, strain CKI1, hits give low values
[44] = locus YLR403W, strain SFP1, hits give low values
[45] = locus YML070W, strain DAK1, hits give low values
[46] = locus YMR001C, strain CDC5, hits give low values
[47] = locus YMR205C, strain PFK2 (second series), hits give low values
[48] = locus YMR277W, strain FCP1, hits give low values
[49] = locus YNL006W, strain LST8, hits give low values
[50] = locus YNL020C, strain ARK1, hits give low values
[51] = locus YNL161W, strain CBK1, hits give low values
[52] = locus YNL183C, strain NPR1, hits give low values
[53] = locus YNL207W, strain RIO2, hits give low values
[54] = locus YNL222W, strain SSU72, hits give low values
[55] = locus YNL307C, strain MCK1 (second series), hits give low values
[56] = locus YOL078W, strain AVO1, hits give low values
[57] = locus YOL136C, strain PFK27, hits give low values
[58] = locus YOR061W, strain CKA2, hits give low values
[59] = locus YOR119C, strain RIO1, hits give low values
[60] = locus YOR231W, strain MKK1, hits give low values
[61] = locus YOR329C, strain SCD5, hits give low values
[62] = locus YPL031C, strain PHO85, hits give low values
[63] = locus YPL153C, strain RAD53, hits give low values
[64] = locus YPL204W, strain HRR25, hits give low values
[65] = locus YPL209C, strain IPL1, hits give low values
[66] = locus YPL256C, strain CLN2, hits give low values
[67] = locus YPR025C, strain CCL1, hits give low values
[68] = locus YPR106W, strain ISR1, hits give low values
[69] = locus YPR111W, strain DBF20, hits give low values
[70] = strain NNK1, hits give low values
[71] = strain TSCII, hits give low values

Cc1c(Cl)cccc1NC(=S)N1CCCN(c2nc3ccc(Cl)cc3s2)CC1
normalized growth [1]: 0.977
normalized growth [2]: 0.977
normalized growth [3]: 0.983
normalized growth [4]: 0.979
normalized growth [5]: 0.978
normalized growth [6]: 0.972
normalized growth [7]: 0.978
normalized growth [8]: 0.965
normalized growth [9]: 0.983
normalized growth [10]: 0.99
normalized growth [11]: 0.97
normalized growth [12]: 0.986
normalized growth [13]: 0.975
normalized growth [14]: 0.984
normalized growth [15]: 0.933
normalized growth [16]: 0.936
normalized growth [17]: 0.941
normalized growth [18]: 0.98
normalized growth [19]: 0.968
normalized growth [20]: 0.985
normalized growth [21]: 1.01
normalized growth [22]: 0.98
normalized growth [23]: 0.937
normalized growth [24]: 0.975
normalized growth [25]: 0.722
normalized growth [26]: 0.625 (active)
normalized growth [27]: 0.7
normalized growth [28]: 1.06
normalized growth [29]: 0.97
normalized growth [30]: 0.981
normalized growth [31]: 0.863
normalized growth [32]: 0.957
normalized growth [33]: 0.897
normalized growth [34]: 0.978
normalized growth [35]: 0.84
normalized growth [36]: 0.947
normalized growth [37]: 0.97
normalized growth [38]: 0.947
normalized growth [39]: 0.963
normalized growth [40]: 0.978
normalized growth [41]: 0.974
normalized growth [42]: 0.794 (active)
normalized growth [43]: 0.941
normalized growth [44]: 0.898
normalized growth [45]: 0.972
normalized growth [46]: 0.982
normalized growth [47]: 0.971
normalized growth [48]: 0.976
normalized growth [49]: 0.963
normalized growth [50]: 0.909
normalized growth [51]: 0.986
normalized growth [52]: 0.989
normalized growth [53]: 0.976
normalized growth [54]: 0.98
normalized growth [55]: 0.951
normalized growth [56]: 0.992
normalized growth [57]: 0.942
normalized growth [58]: 0.87
normalized growth [59]: 0.974
normalized growth [60]: 0.876
normalized growth [61]: 0.974
normalized growth [62]: 0.937
normalized growth [63]: 0.908
normalized growth [64]: 0.876
normalized growth [65]: 0.978
normalized growth [66]: 0.772 (active)
normalized growth [67]: 0.975
normalized growth [68]: 0.981
normalized growth [69]: 0.992
normalized growth [70]: 0.984
normalized growth [71]: 0.976

CC(C)(C)C1=NN(c2nc3ccc(Cl)cc3s2)C(=O)C1
normalized growth [1]: 0.484 (active)
normalized growth [2]: 0.0905 (active)
normalized growth [3]: 0.0897 (active)
normalized growth [4]: 0.102 (active)
normalized growth [5]: 0.111 (active)
normalized growth [6]: 0.0926 (active)
normalized growth [7]: 0.105 (active)
normalized growth [8]: 0.496 (active)
normalized growth [9]: 0.516 (active)
normalized growth [10]: 0.436 (active)
normalized growth [11]: 0.104 (active)
normalized growth [12]: 0.116 (active)
normalized growth [13]: 0.225 (active)
normalized growth [14]: 0.898
normalized growth [15]: 0.11 (active)
normalized growth [16]: 0.0976 (active)
normalized growth [17]: 0.11 (active)
normalized growth [18]: 0.11 (active)
normalized growth [19]: 0.0958 (active)
normalized growth [20]: 0.0998 (active)
normalized growth [21]: 0.109 (active)
normalized growth [22]: 0.101 (active)
normalized growth [23]: 0.121 (active)
normalized growth [24]: 0.114 (active)
normalized growth [25]: 0.0994 (active)
normalized growth [26]: 0.106 (active)
normalized growth [27]: 0.111 (active)
normalized growth [28]: 0.121 (active)
normalized growth [29]: 0.00427 (active)
normalized growth [30]: 0.104 (active)
normalized growth [31]: 0.104 (active)
normalized growth [32]: 0.103 (active)
normalized growth [33]: 0.101 (active)
normalized growth [34]: 0.118 (active)
normalized growth [35]: 0.0988 (active)
normalized growth [36]: 0.108 (active)
normalized growth [37]: 0.119 (active)
normalized growth [38]: 0.144 (active)
normalized growth [39]: 0.0952 (active)
normalized growth [40]: 0.093 (active)
normalized growth [41]: 0.1 (active)
normalized growth [42]: 0.14 (active)
normalized growth [43]: 0.107 (active)
normalized growth [44]: 0.00206 (active)
normalized growth [45]: 0.1 (active)
normalized growth [46]: 0.15 (active)
normalized growth [47]: 0.0849 (active)
normalized growth [48]: 0.262 (active)
normalized growth [49]: 0.12 (active)
normalized growth [50]: 0.107 (active)
normalized growth [51]: 0.429 (active)
normalized growth [52]: 0.105 (active)
normalized growth [53]: 0.179 (active)
normalized growth [54]: 0.504 (active)
normalized growth [55]: 0.107 (active)
normalized growth [56]: 0.0851 (active)
normalized growth [57]: 0.111 (active)
normalized growth [58]: 0.0975 (active)
normalized growth [59]: 0.114 (active)
normalized growth [60]: 0.104 (active)
normalized growth [61]: 0.299 (active)
normalized growth [62]: 0.0965 (active)
normalized growth [63]: 0.0988 (active)
normalized growth [64]: 0.11 (active)
normalized growth [65]: 0.0986 (active)
normalized growth [66]: 0.121 (active)
normalized growth [67]: 0.124 (active)
normalized growth [68]: 0.199 (active)
normalized growth [69]: 0.463 (active)
normalized growth [70]: 0.106 (active)
normalized growth [71]: 0.48 (active)
